Experimental data: PubChem BioAssay (NCI)
The panel holds about 79,000 compounds, 15% with a hit somewhere; the sample as a whole holds those more often. Values without a mark were called inactive. Active and inactive are the calls of the source. Cut-off read from the data, not from the text of the source: active = growth inhibition above about 70%; inactive = the rest.

assay: NCI Yeast Anticancer Drug Screen. Data for the mec2-1 strain (AID 157); details: S. cerevisiae mec2-1 strain, at 50.0 µM (retest, dose inferred, filed as 5.0), active compounds read high
Summary of the method: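 Readout is yeast growth inhibition, normalised to vehicle-treated controls, in the mec2-1 strain exposed to compound.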

SMILES	growth inhibition
Oc1c(Br)cc(Cl)cc1Br	99% (active)
COc1ccc(C2Oc3ccc(Cl)cc3C=C2[N+](=O)[O-])cc1OC (stereo not given)	96% (active)
COC(=O)C(=O)CC(=O)c1cccc(Cl)c1	100% (active)
O/N=C(/C[N+]12CN3CN(CN(C3)C1)C2)c1ccc(I)cc1	40%
COc1cc(CCN=Cc2cc(Cl)cc(Cl)c2O)c([N+](=O)[O-])cc1OC	55%
COc1ccc2c(c1OC)C1=C(C2=O)c2cc3c(cc2CCN1)OCO3	86% (active)
CC(C)(C)[Si](C)(C)OCC1OC(n2cc(I)c(N)nc2=O)C(O[Si](C)(C)C(C)(C)C)C1O[Si](C)(C)C(C)(C)C (stereo not given)	98% (active)
O=S(=O)(Nc1ccccn1)c1ccc(NCc2c3ccccc3nc3cc(Cl)ccc23)cc1	37%
OCc1ccc2c(c1)CC1(C2)Cc2cc3c(cc2C1O)CCC3 (stereo not given)	36%
COc1cc(C(c2cc3c(cc2O)OCO3)N2CCOCC2)ccc1O (stereo not given)	46%
CCCCCCCCCCCCCCSC(=N)N	97% (active)
Cc1ccccc1NC(=S)Nc1ccccc1O	87% (active)
c1cc2cc(Cc3ccc4[nH]ccc4c3)ccc2[nH]1	36%
N=C(N)c1ccc(-c2ccc(-c3ccc(C(=N)N)cc3)o2)cc1	52%
O=c1oc2c/c(=C\c3ccccc3)c(=O)c3cccc1c3-2	95% (active)
CCCCCCCC(=O)/C=C/c1ccc(C)cc1	-50%
COc1ccc(CCC2(C)OCCC(C)O2)cc1 (stereo not given)	96% (active)
O=C(O)C(SC1=NNC2(C(=O)N1)c1ccccc1-c1ccccc12)SC1=NNC2(C(=O)N1)c1ccccc1-c1ccccc12	92% (active)
CC1(C)NNC(=S)NN1	8%
O=C([O-])c1ccccc1[I+]c1ccc(C2CCCCC2)cc1	67%

SMILES	growth inhibition
ClC1=C(Cl)C(Cl)(C(Cl)(Cl)Cl)C(Cl)=C1Cl	99% (active)
Cn1nc(N)c2cccnc21	3%
CC(C)(C)c1ccc(-n2c3nc(=O)n(-c4ccccc4C(F)(F)F)c(=O)c-3cc3ccccc32)cc1	99% (active)
C/C(=N\Nc1ccccn1)c1ccccn1	99% (active)
COc1ccc2c(C)cc(N/N=C(\C)c3ccccn3)nc2c1	51%
CC([NH-])C(=O)O.[Cu+2].[NH-]C(Cc1cnc[nH]1)C(=O)O (stereo not given)	0%
COc1ccc(C)cc1NC(=O)ON=C1CCCCC1	88% (active)
Oc1c(N(Cc2ccccc2)Cc2ccccc2)ccc2cccnc12	96% (active)
Cc1ccc2[nH]c3cc4ccncc4cc3c2c1	95% (active)
Cc1ccc2nn(-c3ccc(O)cc3)nc2c1	42%
Oc1ccc2c(ccc3ccccc32)c1	100% (active)
ClCc1ccc2ccc3ccc(CCl)nc3c2n1	93% (active)
CC(=O)c1c(O)c2ccc(Cl)cc2[nH]c1=O	87% (active)
O=C(c1ccc(Cl)cc1)c1ccc(OCCCOc2ccc(C(=O)c3ccc(Cl)cc3)cc2)cc1	2%
C=C1CC2(C[C@@H](c3ccccc3)O[C@@H](c3ccccc3)C2)OC1=O (stereo not given in full)	98% (active)
O=C(N=Nc1c(O)[nH]c2ccccc12)C(O)(c1ccccc1)c1ccccc1	32%
C/C(=N\O)c1ccc2c3c(ccc([N+](=O)[O-])c13)CC2	7%
N#CS/C(Cl)=C(/C(Cl)=C(Cl)Cl)[N+](=O)[O-]	99% (active)
N#C/C(=C1C=C/C(=N/O)C=C/1Cl)c1ccccc1	4%
O=C1/C(=C/c2ccc(Cl)c(Cl)c2)CN(C(=O)CCN2CCOCC2)C/C1=C\c1ccc(Cl)c(Cl)c1	94% (active)

same assay, conditions: S. cerevisiae mec2-1 strain, at 50.0 µM, active compounds read high

SMILES	growth inhibition
Oc1c(Br)cc(Cl)cc1Br	98% (active)
COc1ccc(C2Oc3ccc(Cl)cc3C=C2[N+](=O)[O-])cc1OC (stereo not given)	77% (active)
COC(=O)C(=O)CC(=O)c1cccc(Cl)c1	77% (active)
O/N=C(/C[N+]12CN3CN(CN(C3)C1)C2)c1ccc(I)cc1	84% (active)
COc1cc(CCN=Cc2cc(Cl)cc(Cl)c2O)c([N+](=O)[O-])cc1OC	69.5%
COc1ccc2c(c1OC)C1=C(C2=O)c2cc3c(cc2CCN1)OCO3	45.7%
CC(C)(C)[Si](C)(C)OCC1OC(n2cc(I)c(N)nc2=O)C(O[Si](C)(C)C(C)(C)C)C1O[Si](C)(C)C(C)(C)C (stereo not given)	60.8%
O=S(=O)(Nc1ccccn1)c1ccc(NCc2c3ccccc3nc3cc(Cl)ccc23)cc1	55.2%
OCc1ccc2c(c1)CC1(C2)Cc2cc3c(cc2C1O)CCC3 (stereo not given)	42.4%
COc1cc(C(c2cc3c(cc2O)OCO3)N2CCOCC2)ccc1O (stereo not given)	57.5%
CCCCCCCCCCCCCCSC(=N)N	98.5% (active)
Cc1ccccc1NC(=S)Nc1ccccc1O	94.4% (active)
c1cc2cc(Cc3ccc4[nH]ccc4c3)ccc2[nH]1	11.4%
N=C(N)c1ccc(-c2ccc(-c3ccc(C(=N)N)cc3)o2)cc1	89% (active)
O=c1oc2c/c(=C\c3ccccc3)c(=O)c3cccc1c3-2	88.7% (active)
CCCCCCCC(=O)/C=C/c1ccc(C)cc1	44.1%
COc1ccc(CCC2(C)OCCC(C)O2)cc1 (stereo not given)	-6.35%
O=C(O)C(SC1=NNC2(C(=O)N1)c1ccccc1-c1ccccc12)SC1=NNC2(C(=O)N1)c1ccccc1-c1ccccc12	96.3% (active)
CC1(C)NNC(=S)NN1	15.4%
O=C([O-])c1ccccc1[I+]c1ccc(C2CCCCC2)cc1	79.6% (active)

SMILES	growth inhibition
ClC1=C(Cl)C(Cl)(C(Cl)(Cl)Cl)C(Cl)=C1Cl	99.6% (active)
Cn1nc(N)c2cccnc21	1.7%
CC(C)(C)c1ccc(-n2c3nc(=O)n(-c4ccccc4C(F)(F)F)c(=O)c-3cc3ccccc32)cc1	50%
C/C(=N\Nc1ccccn1)c1ccccn1	98.7% (active)
COc1ccc2c(C)cc(N/N=C(\C)c3ccccn3)nc2c1	99.7% (active)
CC([NH-])C(=O)O.[Cu+2].[NH-]C(Cc1cnc[nH]1)C(=O)O (stereo not given)	99.3% (active)
COc1ccc(C)cc1NC(=O)ON=C1CCCCC1	91.8% (active)
Oc1c(N(Cc2ccccc2)Cc2ccccc2)ccc2cccnc12	98.5% (active)
Cc1ccc2[nH]c3cc4ccncc4cc3c2c1	98.6% (active)
Cc1ccc2nn(-c3ccc(O)cc3)nc2c1	22.6%
Oc1ccc2c(ccc3ccccc32)c1	97.3% (active)
ClCc1ccc2ccc3ccc(CCl)nc3c2n1	43%
CC(=O)c1c(O)c2ccc(Cl)cc2[nH]c1=O	14.7%
O=C(c1ccc(Cl)cc1)c1ccc(OCCCOc2ccc(C(=O)c3ccc(Cl)cc3)cc2)cc1	-16.1%
C=C1CC2(C[C@@H](c3ccccc3)O[C@@H](c3ccccc3)C2)OC1=O (stereo not given in full)	94.6% (active)
O=C(N=Nc1c(O)[nH]c2ccccc12)C(O)(c1ccccc1)c1ccccc1	-8.75%
C/C(=N\O)c1ccc2c3c(ccc([N+](=O)[O-])c13)CC2	29.2%
N#CS/C(Cl)=C(/C(Cl)=C(Cl)Cl)[N+](=O)[O-]	70.7% (active)
N#C/C(=C1C=C/C(=N/O)C=C/1Cl)c1ccccc1	24.3%
O=C1/C(=C/c2ccc(Cl)c(Cl)c2)CN(C(=O)CCN2CCOCC2)C/C1=C\c1ccc(Cl)c(Cl)c1	85.8% (active)
